From PubChem BioAssay AID1259398 (Fisher Drug Discovery Resource Center, 2018)
Where “and” joins values, the source holds several entries; their conditions need not be identical. Equal entries are not always repeated. In all, about 290,000 compounds went through this assay and about 230 (0.079%) were called active. Rule as the data show it: active = inhibition above about 40%; inactive = the rest. The entries come from a sample that favours actives as a whole. Some compounds were tested as several samples or in several runs, with calls that do not always agree.

target: Cyclic GMP-AMP synthase (Homo sapiens) (UniProt Q8N884); assay: Biochemical Kinase-Glo luminescence primary assay, human cyclic GMP-AMP synthase inhibition (AID 1259398); settings: recombinant h-cGAS, ATP depletion, at 12.5 µM, stronger effect = higher value;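 also: 0% = vehicle reaction and 100% = reaction without DNA for no activity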
Sequence (Q8N884 whole entry, looked up): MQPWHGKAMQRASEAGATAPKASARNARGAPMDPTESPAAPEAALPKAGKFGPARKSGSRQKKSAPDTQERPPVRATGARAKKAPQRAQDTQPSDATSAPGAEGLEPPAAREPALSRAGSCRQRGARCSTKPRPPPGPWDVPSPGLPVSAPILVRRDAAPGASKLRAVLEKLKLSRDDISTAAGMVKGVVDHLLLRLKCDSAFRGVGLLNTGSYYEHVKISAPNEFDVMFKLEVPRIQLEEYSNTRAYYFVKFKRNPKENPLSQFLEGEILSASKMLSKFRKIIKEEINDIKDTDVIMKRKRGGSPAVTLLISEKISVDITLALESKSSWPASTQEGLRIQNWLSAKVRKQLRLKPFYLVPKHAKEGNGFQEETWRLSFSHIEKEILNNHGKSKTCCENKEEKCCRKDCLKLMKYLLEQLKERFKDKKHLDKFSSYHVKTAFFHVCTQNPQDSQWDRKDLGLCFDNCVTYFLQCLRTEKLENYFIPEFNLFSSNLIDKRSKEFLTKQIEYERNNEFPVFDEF

SMILES	inhibition
Nc1ccc(NC(=S)NCc2ccco2)cc1[N+](=O)[O-]	-4.64% (inactive)
O=C(O)CCCc1ccc(Br)s1	74.1% (active)
O=C(Nc1nnc(-c2ccc(Cl)cc2)s1)C1CCCN1S(=O)(=O)c1ccc(F)cc1 (centres undefined)	-2.72% (inactive)
Cc1ccc(-c2cc(C(=O)O)[nH]n2)c(C)c1	-5.69% (inactive)
COc1cccc(CSc2nnc(CNC(=O)Nc3cc(C(F)(F)F)cc(C(F)(F)F)c3)n2-c2ccc(C)cc2)c1	-18% (inactive)
COc1cc(C(=O)n2nc(C)c(Sc3ccccc3[N+](=O)[O-])c2C)cc(OC)c1OC	-6.71% (inactive)
C=CCNc1ccccc1C(=O)N1[C@@H]2CC[C@H]1CC(O)C2 (some centres undefined)	-2.12% (inactive)
O=C1NC(C(=O)N2Cc3cnc(-c4ccccc4)nc3C2)CO1 (centres undefined)	-0.988% (inactive)
C(=C\c1ccccc1)/CSc1nnc2c(n1)[nH]c1ccccc12	-6.1% (inactive)
COc1ccc(CCN(Cc2ccc(C)s2)C(=O)CN(CC2CCCO2)S(=O)(=O)c2c(C)cc(C)cc2C)cc1OC (centres undefined)	-7.86% (inactive)
OC(COCc1ccco1)CN(Cc1ccccc1)C1CC1 (centres undefined)	1.45% (inactive)
Cc1ccc(S(=O)(=O)NCc2ccc3c(c2)OCO3)c(C)c1C	-9.87% (inactive)
N#Cc1cccc(COc2ccc(NC(=O)NCCO)cc2Cl)c1	0.266% (inactive)
N#CCCN(CCC#N)Cn1c(=O)oc2cc(Br)ccc21	-6.19% (inactive)
CCOC(=NCc1ccccc1)NC(=O)c1cccc(C(F)(F)F)c1	-4.46% (inactive)
N#CC1C(=N)SC(=N)C(C#N)C1c1cccc(O)c1 (centres undefined)	65.3% (active)
Cc1cc(Nc2ccc3c(n2)C(=O)N(CC(=O)NCCCn2ccnc2)C3)n(C)n1	-11.5% (inactive)
Cc1csc(=O)n1CCC(=O)Nc1ccc(S(=O)(=O)N(C)C(C)C)cc1	7.25% (inactive)
O=C(CCNC(=O)C1CC2(CCNCC2)CN1)Nc1nccs1 (centres undefined)	-7.06% (inactive)
Cc1ccc(NC(=O)C2C(C=C(Cl)Cl)C2(C)C)cc1 (centres undefined)	-4.28% (inactive)
Cc1cc(C(=O)O)ccc1S(=O)(=O)N(C)c1cc(F)ccc1F	-8.29% (inactive)
O=C(c1cn[nH]c1-c1ccc(F)cc1)N1CCN(S(=O)(=O)c2ccccc2)CC1	-8.02% (inactive)
O=C1c2cccc3cccc(c23)C(=O)N1CCCCCc1n[nH]c(=S)o1	-2.3% (inactive)

SMILES	inhibition
Cc1cccc(C2SCC(=O)N2CC(=O)NCc2ccncc2)c1 (centres undefined)	-4.08% (inactive)
Nc1cc(-c2cccc(Cl)c2)nn1-c1ccc(C(=O)N2CCOCC2)cc1	-3.59% (inactive)
COCCN(CCC(=O)N1CCC(Cc2ccccc2)CC1)c1nc(Cc2cccc(OC)c2)ns1	-5.55% (inactive)
Cc1cc(-c2n[nH]c(=O)n2CCc2ccc(F)cc2)n(C)n1	2.4% (inactive)
CCC1CSC(=Nc2ccc(Cl)cc2)N1C(=O)c1ccc(C)nc1 (centres undefined)	-0.466% (inactive)
CCOC(=O)c1ccc(NC(=O)Cn2c(-c3nnc(C(C)C)o3)cc3ccccc32)cc1	-1.71% (inactive)
O=C(NC(Cc1ccccc1)C(=O)Nc1nnc(-c2cccc(Cl)c2)s1)c1cccc(C(F)(F)F)c1 (centres undefined)	-8.87% (inactive)
Cn1cc(CN2CCN(c3ccc(Cl)cn3)CC2)c(-c2ccc3c(c2)OCCO3)n1	-7.9% (inactive)
CC[N+](C)(CC)CCC[n+]1c(-c2ccccc2)c2cc(N)ccc2c2ccc(N)cc21	57.3% (active)
CC1CCc2c(sc(NC(=O)c3cccs3)c2C(=O)Nc2ccc(Cl)cc2)C1 (centres undefined)	-14.3% (inactive)
CN1C(=O)[C@]2(C)[C@H](c3ccccc31)[C@@H](C(N)=O)CN2C(=O)CC(C)(C)C	-2.6% (inactive)
O=C1CN(C(=O)C2CCCC2)CC(O)CN1Cc1cccc(F)c1 (centres undefined)	11.5% (inactive)
O=S1(=O)N=C(Nc2ccccc2Cl)c2ccccc21	-4.92% (inactive)
Cc1c(C(=O)N2CCc3[nH]nc(-c4ccccc4)c3C2)[nH]c2c(F)cccc12	-6.74% (inactive)
COc1cc(=O)n(-c2ccccc2C)nc1C(=O)NC(c1ccccc1)c1ccccc1	-0.757% (inactive)
COCc1c(Br)c(C)nc(OCC(=O)N/N=C\c2cc(I)c(OCc3ccccc3Cl)c(OC)c2)c1C#N	-3.7% (inactive)
O=C(CSc1nc(=O)n(CCCN2CCOCC2)c2c1CCC2)N1CCc2ccccc21	-6% (inactive)
Cc1ccc(Nc2nc(Nc3cccc(F)c3)nc3nccnc23)cc1Cl	-0.96% (inactive)
O=C(C=Cc1ccc(Br)o1)NC1CCCCCC1	-5.99% (inactive)
CCOc1cccc(-c2ccc(Nc3ccc(OC)cc3C)nc2)c1	-0.0439% (inactive)
CC(=O)CC1C(CC(=O)O)C1(C)C (centres undefined)	-5.25% (inactive)
O=C(NCCc1ccccc1)c1cc(NC(=O)C(c2ccccc2)c2ccccc2)ccc1N1CCCCC1	-3.47% (inactive)
Cc1ccnc2nc(C(=O)N3CCCC3CN3CCCC3)nn12 (centres undefined)	-10.3% (inactive)

SMILES	inhibition
O=C(Cc1csc(SCC(=O)c2ccccc2)n1)NCCC1=CCCCC1	7.3% (inactive)
COc1cn(CC(=O)NCc2ccc3c(c2)OCO3)c(CSc2ncccn2)cc1=O	-5.34% (inactive)
C=CCN(CC(=O)Nc1ccccc1C#N)S(=O)(=O)c1c(C)cc(C)cc1C	-5.26% (inactive)
CCOc1ccc(N2CCN(C(=O)CCc3ccccc3)C(C)C2=O)cc1 (centres undefined)	-2.37% (inactive)
O=C(c1cc(Cl)c2nc3ccccn3c(=O)c2c1)c1cc(F)ccc1O	-5.02% (inactive)
CC(=O)Nc1ccccc1N1C(=O)c2ccc(-c3nc4ccccc4c(=O)o3)cc2C1=O	0.929% (inactive)
N#CC1C(=N)SC(=N)C(C#N)C1c1ccnc2ccccc12 (centres undefined)	-1.27% (inactive)
COCCNC(=O)c1ccc(CSc2nnc(Cc3ccccc3)n2-c2ccc(OC)cc2)cc1	5.06% (inactive)
CN(Cc1nc2ccccc2n1C)C(=O)[C@H]1CCCO1	-5.26% (inactive)
CC1CC(=O)C2C=Nc3ccccc3N=C2C1 (centres undefined)	-2.79% (inactive)
COc1ccccc1OC1CCN(C(=O)CCC2(Cc3ccccc3)CCC(=O)N2)CC1 (centres undefined)	-5.11% (inactive)
COc1ccccc1OC1CN(Cc2cc(C)[nH]n2)C1	-4.73% (inactive)
CCOc1cc(Br)cc(/C=N\Nc2nc(N3CCCCC3)nc(N3CCCCC3)n2)c1O	-5.11% (inactive)
CC(C)C(=O)N1CCC1(C)C(=O)Nc1ccccn1 (centres undefined)	-6.44% (inactive)
COc1cc2c(cc1OC)C(C(C)NS(=O)(=O)c1ccccc1)N(Cc1ccccc1F)CC2 (centres undefined)	-1.82% (inactive)
CC(C)Nc1ccc(C(=O)N[C@H](C)C(C)(C)C)cn1	-9.34% (inactive)
CC1CCCN(c2nn3c(C(=O)NCCN4CCCCCC4)cc(=O)nc3s2)C1 (centres undefined)	-1.82% (inactive)
C=CCCC(O)CN(Cc1c(CC)nn(-c2ccccc2)c1Oc1cccc(OC)c1)CC1CC1 (centres undefined)	-5.62% (inactive)
COc1cccc(C2Nc3ccccc3N=C3CC(C)(C)CC(=O)C32)c1OC (centres undefined)	-3.94% (inactive)
Nc1cc(-c2cccc(C(F)(F)F)c2)nn1-c1ccc(C(=O)NCc2ccc3c(c2)OCO3)cc1	-5.72% (inactive)
COc1ccc(-n2nnnc2SCCC#N)cc1	-7.16% (inactive)
CCC(C(=O)N1CCN(C(C(=O)Nc2cccc(Cl)c2)C2CCCC2)CC1)c1ccccc1 (centres undefined)	-0.887% (inactive)
Oc1c(Cl)cc(Cl)c(Cl)c1Cc1c(O)c(Cl)cc(Cl)c1Cl	84.9% (active) and 0.133% (inactive)

SMILES	inhibition
Cc1ccc(OC(C)C(=O)N(C)C2CCS(=O)(=O)C2)c(Br)c1 (centres undefined)	-12.8% (inactive) and -9.58% (inactive)
O=C(NC1CCC1)c1ccc(-c2cc(-c3cccc(C(F)(F)F)c3)n[nH]2)cc1	-8.56% (inactive)
CN1CCN(Cc2cc(F)ccc2-n2cccn2)CC1CCO (centres undefined)	-8.61% (inactive)
Cn1c(SCC(=O)N2CCN(c3ccccc3)CC2)nnc1C(F)(F)F	-6.17% (inactive)
CCc1nc2ccc(C(=O)NCCNC(C)=O)cn2c1N(CC)Cc1cccc(Br)c1	-6.29% (inactive)
N#Cc1ccsc1NC(=O)c1cc(Cl)c2c(c1)OCO2	0.691% (inactive)
Cc1n[nH]c(=O)c2c(NC(=O)CSc3nnc(C)n3C3CC3)oc(C)c12	-6.69% (inactive)
Cc1ccsc1C(=O)N1CCCC(CNC(=O)c2ccc(-c3ccccc3)cc2)C1 (centres undefined)	-7.02% (inactive) and -6.34% (inactive)
CCC(C(=O)N(CC(=O)N1CC(=O)N(c2cccc(Cl)c2C)C1)Cc1ccco1)c1ccccc1 (centres undefined)	-7.01% (inactive)
NC(=O)COc1ccc(C(=O)N2CCCC2CCc2ccccc2)cc1 (centres undefined)	-3.77% (inactive)
CCCCCN(CC(=O)N(CCCC)Cc1cccn1Cc1ccc(Br)cc1)C(=O)c1ccc2c(c1)OCO2	-1.37% (inactive)
COCCNC(=O)Cn1nc2c(c1NC(=O)Cc1ccc(F)cc1)CSC2	-6.17% (inactive)
CC1(C(=O)NCc2cccs2)CCN1Cc1ccc2c(c1)OCCO2 (centres undefined)	-11% (inactive)
Cc1cc(C)n(CC(=O)N2CC[C@@H]3CN(S(C)(=O)=O)[C@@H]3C2)n1	66.4% (active)
CCCc1c(C(=O)NCc2cccnc2)cnn1-c1ccccc1C	-8.73% (inactive)
CC(=O)c1cccc(N2C(=O)C3C4C=CC(C5CC45)C3C2=O)c1 (centres undefined)	-3.94% (inactive)
COCCNC(=O)Cn1nc2c(c1NC(=O)c1cc(OC)cc(OC)c1)CSC2	-4.38% (inactive)
CCOC(=O)C1(C)CCCN1C(=O)c1cc(C)on1 (centres undefined)	-5.23% (inactive)
CC(C)CSc1nc2c(c(=O)n(C)c(=O)n2C)n1CC=Cc1ccccc1	-0.843% (inactive)
COCC(=O)Nc1ccccc1C(=O)N1CC(C)CC(C)C1 (centres undefined)	-11.9% (inactive)
